Assay outcomes from PubChem.
HPGD block = inhibitors of human 15-hydroxyprostaglandin dehydrogenase (HPGD); P15428; purified HPGD, NADH fluorescence kinetic, PGE2 substrate; Potency, µM, for the others: at the top dose activity change, negative = inhibition, actives largely listed as inhibitors; hit rate 4.3% among 150,000
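20 nM HPGD preincubated 15 min at room temperature with compound in 50 mM Tris-HCl pH 8, 0.01% Tween 20. Started with 1 mM NAD+ and 30 uM prostaglandin E2; NADH fluorescence (360/450 nm) read 5 times over 30-s intervals, last minus first.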
Tau fluor counter = counter-screen for tau fibril formation inhibitors | tau K18 P301L Alexa594 fluorescence, heparin fibrillization | Potency, µM (top dose mostly 57.7 µM), for the others: at the highest dose activity change, negative = decrease | hit rate 0.93% among 280,000; active means well fitted curve in the direction sought with a large enough effect; inconclusive means small, poorly fitted or top-dose-only effect, or another doubt; inactive means no such curve, though single readings can be large; an effect the other way counts as inactive or inconclusive; further: nearly all actives have a fitted effect of over 55% in size
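Human K18 P301L tau (15 uM unlabeled plus 0.24 uM Alexa 594-labeled, final) in 100 mM sodium acetate pH 7 was mixed with compound and 20 uM heparin and incubated 6 hr at 37 C.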
ALDH1A1 inh = ALDH1A1 (human) enzyme inhibition; P00352; Purified ALDH1A1, NADH fluorescence, propionaldehyde substrate; Potency, µM (top dose mostly 75.3 µM), inactives show at the highest dose activity, negative = inhibition, actives largely listed as inhibitors; hit rate 7.3% among 220,000; AID 1030;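 further: plate controls were no enzyme wells and a reference inhibitor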
Tau fibril ThT = tau fibrillization inhibition (ThT binding); recombinant tau K18 P301L (four-repeat tau fragment), heparin-induced fibrillization, ThT fluorescence; hit rate 2.1% among 270,000; Potency, µM (titrated, usually from 57.4 µM), inactives show top-dose activity, negative = inhibition, most hits filed as inhibitors; P10636; AID 1460; active means well fitted curve in the direction sought with a large enough effect; inconclusive means small, poorly fitted or top-dose-only effect, or another doubt; inactive means no such curve, though single readings can be large; an effect the other way counts as inactive or inconclusive; further: nearly all actives have a fitted effect of over 55% in size
Target sequence (P10636 561-689 P618L limits assumed): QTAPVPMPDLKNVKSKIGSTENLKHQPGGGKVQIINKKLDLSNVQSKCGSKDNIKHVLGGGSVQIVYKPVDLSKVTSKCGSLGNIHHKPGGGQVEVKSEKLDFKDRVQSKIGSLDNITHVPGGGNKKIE
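In this qHTS, human K18 P301L tau is incubated with compound and heparin for 6 hr at 37 C, and Thioflavin T fluorescence then reports fibril load.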
JMJD2E inh = blocks human JMJD2E demethylase activity; B2RXH2; JMJD2E catalytic domain, FDH-coupled NADH fluorescence (FDH is formaldehyde dehydrogenase); Potency, µM (series often up to 57.1 µM), for the others: at the top dose activity change, negative = inhibition, most hits filed as inhibitors; hit rate 1.6% among 230,000;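 further: 0% = wells with enzyme and -100% = buffer wells without enzyme; nearly all actives have a fitted effect of over 50% in size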
Target sequence (B2RXH2 1-337 limits assumed): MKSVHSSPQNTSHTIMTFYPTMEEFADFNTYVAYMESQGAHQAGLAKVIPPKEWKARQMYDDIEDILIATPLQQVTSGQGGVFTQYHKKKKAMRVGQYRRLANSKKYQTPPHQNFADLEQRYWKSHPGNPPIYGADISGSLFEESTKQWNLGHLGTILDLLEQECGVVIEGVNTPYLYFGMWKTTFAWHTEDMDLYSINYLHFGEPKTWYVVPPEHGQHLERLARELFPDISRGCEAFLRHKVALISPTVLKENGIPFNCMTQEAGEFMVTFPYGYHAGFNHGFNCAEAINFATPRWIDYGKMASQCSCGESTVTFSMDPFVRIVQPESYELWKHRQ
Tau FP inhib = tau fibrillization inhibition (FP) | P10636 | K18 P301L tau heparin fibrillization, Alexa594 FP, 6 h | Potency, µM (titrated, usually from 57.7 µM), without a hit: top-dose activity, negative = inhibition, usual class: inhibitors | hit rate 0.39% among 280,000; active means well fitted curve in the direction sought with a large enough effect; inconclusive means small, poorly fitted or top-dose-only effect, or another doubt; inactive means no such curve, though single readings can be large; an effect the other way counts as inactive or inconclusive; further: nearly all actives have a fitted effect of over 55% in size
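Quantitative HTS format: compounds meet 15 uM recombinant K18 P301L tau and Alexa 594-tau tracer in 100 mM sodium acetate pH 7; 20 uM heparin triggers fibrillization at 37 C over 6 hr; FP gives the signal.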
Numbers without * were called inactive; ? = inconclusive; / = no result given; ! = a repeat was not active; [ ] = remark or other dose. An excerpt weighted towards active compounds, which were near 9.9% of everything screened. Unless noted, the call rests on the fitted dose curve; in most records, active means well fitted inhibition curve with a large enough effect (not every such curve was filed as active); inconclusive means small, poorly fitted or top-dose-only effect, or another doubt; inactive means no such curve, though single readings can be large or run the other way. Unless noted, on the % scale 0 is the no-effect control and ±100 the full control effect; potency means the concentration at half of the fitted maximal effect.

SMILES | HPGD block | Tau fluor counter | ALDH1A1 inh | Tau fibril ThT | JMJD2E inh | Tau FP inhib
COc1ccc(Nc2ccc(N3C(=O)CCCC3=O)cc2[N+](=O)[O-])cc1OC | -7.4% | -1.9% | 9.4% | ? | 2.8% | -0.5%
COc1cc(NC2CCCCC2O)c2nc(-c3ccc(Cl)cc3)ccc2c1 (stereo unspecified) | / | ? | / | ? | 22.4µM* | ?
C=CCn1c(SCc2ccccc2C#N)nnc1-c1cc(Br)ccc1O | 14.1µM* | -19.2% | -5.1% | -15.6% | 1.5% | 3.3%
c1ccc(CNc2cc(-c3ccoc3)ncn2)cc1 | / | / | 22.4µM* | / | / | /
CC(OC(=O)c1nsc(Cl)c1Cl)C(=O)NCc1ccco1 (stereo unspecified) | -20.0% | 5.3% | 2.5% | -7.5% | 4.8% | 4.4%
Cc1ccc(-n2c([C@@H]3C[C@H]3c3ccccc3)n[nH]c2=S)cc1 | ? | -17.2% | ? | -17.7% | -8.3% | -11.1%
CN(C)c1ccc(N=Nc2ccccc2C(=O)OCC(=O)NC2CCCC2)cc1 | / | ? | -8.4% | 6.31µM* | -6.5% | -3.5%
O=C(C1=NN[C@@H]2C(=O)N(c3ccccc3C(F)(F)F)C(=O)[C@H]12)c1ccc2ccccc2n1 | -8.1% | 3.9% | 7.7% | 2.3% | -4.7% | 1.8%
CCn1c(CN2CCN(c3cccc(C)c3C)CC2)n[nH]c1=S | -17.5% | -8.8% | -8.2% | -2.2% | 9.2% | 2.7%
CC1N(O)C(c2ccc(Cl)cc2Cl)N(O)C1(C)C (stereo unspecified) | -2.7% | -15.4% | 14.1µM* | -11.8% | ? | -0.8%
COC(=O)CSc1nc2sc3c(c2c(=O)[nH]1)CCC3 | / | -11.7% | / | -13.2% | -3.5% | -3.5%
COc1ccc(/C=C/C(=O)Nc2ccccc2Cl)cc1S(=O)(=O)N1CCOCC1 | / | 1.2% | / | / | -6.9% | -3.8%
CCOC(=O)CNC(=O)CSc1nc(N)cc(N)n1 | -4.3% | 6.7% | 8.9% | 6.8% | 4.3% | 2.0%
CCC(C)NC(=O)c1c(-c2ccccc2)c(-c2ccccc2)nn(C)c1=O (stereo unspecified) | / | -8.1% | / | -0.7% | / | 0.7%
O=C(CN1CCN(Cc2ccccc2)CC1)Nc1ccc2c(c1)CCC2 | / | 0.6% | ? | -6.3% | -12.3% | 6.4%
N#CC1=C2SCN(Cc3ccco3)CN2C(=O)CC1c1ccc(Cl)cc1 (stereo unspecified) | 11.2µM* | -20.9% | 15.8µM* | 17.8µM* | ? | ?
O=C(CCl)Nc1nc(-c2ccco2)c(-c2ccco2)s1 | ? | 12.6µM*[quencher] | 0.398µM* | ? | ? | -5.6%
O=c1cc(-c2ccc(F)cc2)nc(SCc2nc(-c3ccccc3Cl)no2)[nH]1 | / | -2.9% | / | 8.9% | / | -12.7%
Cc1oc2ncn(CC(C)C)c(=O)c2c1C(=O)NCc1cccc(Cl)c1 | / | -19.0% | / | 2.4% | / | -2.1%
NC(=O)NCCC1=CCCCC1 | 0.4% | -1.4% | -3.1% | -10.8% | 0.7% | -4.9%
O=C(NCC1CCCO1)c1cc(-c2ccccc2)on1 (stereo unspecified) | ? | -0.7% | 1.9% | -2.7% | 7.6% | 1.1%
O=C(NCc1cccnc1)/C(=C\c1ccc(-c2ccc(Br)cc2)o1)S(=O)(=O)c1ccccc1 | -15.8% | 2.2% | 3.55µM* | ? | ? | ?
C=C[C@@](C)(O)CC[C@@H]1[C@@]2(C)CCCC(C)(C)[C@@H]2CC[C@@]1(C)O | -8.6% | -13.8% | 39.8µM*! | ? | -9.0% | -1.8%
COC(=O)c1ccccc1NC(=O)C1(c2cccs2)CCOCC1 | / | -16.9% | / | -15.1% | / | -9.7%
Nc1cc(Cl)nc(N/N=C/c2ccc([N+](=O)[O-])cc2)n1 | -10.2% | -22.6% | -7.4% | 5.62µM* | 4.3% | 3.5%
